Source: PubChem BioAssay (NCI)
Where “and” joins values, the source holds several entries; their conditions need not be identical. Identical values can stand only once. About 83,000 compounds went through this panel and 20% of them were active in at least one assay; those are over-represented in the sample as a whole.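 Percent growth is the endpoint: 0 to 100 indicates growth inhibition (40 means 60% inhibition), 0 means no net growth, and negative values indicate cell death.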 A number with no mark means an inactive call. Calls of active or inactive are those of the source. How the source made its calls: active means growth percent below 10; inactive means the rest.

What was measured:
Experiment in all cases: NCI-60 one-dose screen, 48 h (100 = growth as untreated, 0 = no growth, -100 = all killed)
Conditions in all cases: 10 µM unless noted
SK-MEL-2 melanoma = system: SK-MEL-2 melanoma
EKVX NSCLC = system: EKVX NSCLC
SN12C renal = system: SN12C renal
UO-31 renal = system: UO-31 renal
TK-10 renal = system: TK-10 renal
ACHN renal = system: ACHN renal
CAKI-1 renal = system: CAKI-1 renal
A498 renal = system: A498 renal
CCRF-CEM leukemia = system: CCRF-CEM leukemia
MOLT-4 leukemia = system: MOLT-4 leukemia
SR leukemia = system: SR leukemia
RPMI-8226 leukemia = system: RPMI-8226 leukemia
OVCAR-8 ovarian = system: OVCAR-8 ovarian
OVCAR-5 ovarian = system: OVCAR-5 ovarian
OVCAR-4 ovarian = system: OVCAR-4 ovarian
SK-OV-3 ovarian = system: SK-OV-3 ovarian
IGROV1 ovarian = system: IGROV1 ovarian
OVCAR-3 ovarian = system: OVCAR-3 ovarian
HS 578T breast = system: HS 578T breast
NCI/ADR-RES ovarian = system: NCI/ADR-RES ovarian

SMILES | growth (SK-MEL-2 melanoma) | growth (EKVX NSCLC) | growth (SN12C renal) | growth (UO-31 renal) | growth (TK-10 renal) | growth (ACHN renal) | growth (CAKI-1 renal) | growth (A498 renal) | growth (CCRF-CEM leukemia) | growth (MOLT-4 leukemia) | growth (SR leukemia) | growth (RPMI-8226 leukemia) | growth (OVCAR-8 ovarian) | growth (OVCAR-5 ovarian) | growth (OVCAR-4 ovarian) | growth (SK-OV-3 ovarian) | growth (IGROV1 ovarian) | growth (OVCAR-3 ovarian) | growth (HS 578T breast) | growth (NCI/ADR-RES ovarian)
O=C1C=CC(=O)N1c1ccc2ccccc2c1 | 98.2% and 101% | 112% and 95% | 99.3% and 91.1% | 68.3% and 72.8% | 96.2% and 36.7% | 38% and 50.3% | 53.7% and 83% | 101% | 41.3% and 33.4% | 49.7% and 37.1% | 40.7% and 63.4% | 105% and 81.3% | 103% and 101% | 96.6% and 97.9% | 93.7% | 107% and 99.7% | 101% and 105% | 69.7% and 93.9% | 93.6% and 103% | 99.7% and 104%
CC1=CC=C(NC(=O)/C=C/c2ccccc2)CC1Nc1nccc(-c2cccnc2)n1 (stereo not given) | 28.2% | 67.4% | 50.3% | 65.2% | 107% | 50.3% | 32.5% | 24.7% | 19.4% | 26% | 15.3% | 17.2% | 61% | 96.8% | 70% | 57.6% | 54.7% | 19.9% | 44.5% | 47.6%
CCN1C(=S)N(CC)C2C1NC(=S)N2/N=C/C=C/c1ccccc1 (stereo not given) | 46.7% | 62.5% | 40.8% | 40% | 69.2% | 39.3% | 30.4% | 0.507% (active) | 14.7% | 26.4% | 20% | 41.4% | 41.6% | 54.5% | 61% | 35.5% | 37.9% | 3.77% (active) | 12.1% | 15.4%
CCN(CC)/C([O-])=c1\cccc\c1=C1\N=C(c2ccccc2)N=C1[n+]1ccc(-c2ccccc2)cc1 | 78.1% | 93.4% | 89.5% | 37.1% | 102% | 95.8% | 99.9% | 96% | 84.6% | 88% | 102% | 98.4% | 97.6% | 87.8% | 99.5% | 105% | 54.7% | 94% | 109% | 98.2%
COc1cc(CNC(=O)CCCC/C=C/C(C)C)ccc1OCc1cn(-c2ccc([N+](=O)[O-])cc2)nn1 | 92% | 75.3% | 91.7% | 60.6% | 92.7% | 90.7% | 96.7% | 82% | 84.9% | 79.3% | 62.2% | 61.8% | 82.9% | 99.1% | 87.2% | 76.7% | 90.4% | 92.7% | 95.8% | 29%
COc1cc(/C=C2/C=C(c3ccc(C(C)(C)C)cc3)N(CCc3ccc(S(N)(=O)=O)cc3)C2=O)cc(OC)c1OC | 79.2% | 51.3% | 64.7% | 37.1% | 82.1% | 49.5% | 71.6% | 82.4% | 29.3% | 16.3% | 18.4% | -5.19% (active) | 57.4% | 91.4% | 54.7% | 79.9% | 70.5% | 48.8% | 69.6% | 71.8%
COc1cc(/C=C/C(=O)c2ccc(NC(=O)CSc3nnc(-c4cc(-c5ccccc5)nc5ccccc45)n3-c3ccccc3)cc2)cc(OC)c1OC | 100% | 84.9% | 83.8% | 87.7% | 109% | 78.6% | 72.4% | 87.8% | 84.2% | 52.7% | 58% | 72.3% | 86.9% | 93.6% | 103% | 101% | 110% | 98.5% | 90.4% | 86.7%
CC/C=C\C/C=C\C[C@H](O)C/C=C1/C(=O)C=C[C@@H]1C/C=C\CCCC(=O)OC | -16.9% (active) | 24.8% | -29.2% (active) | -83.3% (active) | 5.09% (active) | -75.9% (active) | -1.75% (active) | 21.9% | -11.7% (active) | -10.5% (active) | 0.0807% (active) | -8.73% (active) | 7.41% (active) | 11% | 28.2% | 24.2% | -28.9% (active) | -40.1% (active) | 32.6% | 12.1%
CC1=C2[C@@H](CC1)[C@]1(C)O[C@@](C(C)C)(C[C@H]1OC(=O)CO)[C@H]2OC(=O)C1CC1c1ccccc1 (stereo not given in full) | 75.8% | 93.8% | 61.5% | 54.2% | 88% | 43.1% | 74.1% | -20% (active) | 96.1% | 75.6% | 82% | 88.8% | 65.6% | 78.2% | 102% | 108% | 87.5% | 96.5% | -2.94% (active) | 69%
OCCN1CCN(c2cc(-c3cccc(OC(F)(F)F)c3)nc3ccc(N4CCCC4)cc23)CC1 | 93.3% | 75.9% | 59.5% | 37.1% | 69.3% | 44.7% | 40.5% | 68.3% | 40% | 11.2% | 3.39% (active) | 43.1% | 54.3% | 69.4% | 54.9% | 74.5% | 36.9% | 46.7% | 53.9% | 48.5%
O=C(Nc1ccc2ncsc2c1)c1csc(Nc2ccc3[nH]ncc3c2)n1 | 50.6% | 58.6% | 49.9% | 50.3% | 55.2% | 50.5% | 30.3% | 36.8% | 23% | 49.8% | 29.1% | 13.6% | 45.7% | 78.6% | 74.8% | 52.9% | 59.1% | 8.38% (active) | 37.7% | 56.9%
CCCCCCCC/C=C\CCCCCCCCOc1ccccc1CC(=O)NCC[N+]1(C)CCOCC1 | 90.3% | 92.1% | 60.5% | 96.2% | 8.83% (active) | 85.5% | 71.6% | 95.2% | 67.5% | 83.7% | 30% | 77.7% | 78.1% | 42.7% | 102% | 75.3% | 25.2% | 101% | 92.9% | 97.9%
CN1C(=O)N(C)C2(c3ccccc3)N(CC(=O)Nc3ccccc3O)C(=O)NC12c1ccccc1 (stereo not given) | 111% | 102% | 103% | 74.6% | 93.9% | 102% | 74.1% | 121% | 111% | 102% | 112% | 106% | 102% | 104% | 99.3% | 100% | 101% | 103% | 105% | 99.8%
Cc1cccc(-c2nnc(SCC(=O)Nc3ncc(Cc4ccccc4)s3)n2N2C(=O)CSC2=S)c1 | 75.6% | 73.4% | 19.1% | 72.3% | 47.3% | 43.8% | 23.3% | 64.8% | 76.5% | 87.5% | 44.8% | 77.2% | 24.7% | 72.7% | -14.9% (active) | 87.2% | 50.5% | 50.8% | 1.22% (active) | 80.2%
CN1CCN(Cc2ccc(NC(=O)c3nc4ccc5[nH]ncc5c4c4c3CCCC4)cc2C(F)(F)F)CC1 | -63.5% (active) | 37.2% | -88.7% (active) | -85.9% (active) | -86.7% (active) | -79.4% (active) | -46.6% (active) | 92.9% | -11.1% (active) | -27% (active) | -49.8% (active) | -36.2% (active) | -73.8% (active) | 37.1% | -39.7% (active) | 37% | -65.5% (active) | -80.3% (active) | -35.4% (active) | -35.3% (active)
